# Results reported in PubChem BioAssay AID493035 (The Scripps Research Institute Molecular Screening Center, 2011).
# The campaign covered roughly 2,000 compounds. About 45 (2%) were called active. The sample holds actives, similar compounds and a random draw of the others, so the mix is not that of the screen. Unmarked numbers belong to inactive results.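 How the source made its calls: active means inhibition above the mean of all tested compounds plus 3 SD (cut at about 49% in these data); inactive means the rest.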
# Target: Perilipin-5 (Homo sapiens) + 1-acylglycerol-3-phosphate O-acyltransferase ABHD5 (Homo sapiens) (UniProt Q00G26+Q8WTS1)
# Sequence (Q00G26 whole entry, looked up): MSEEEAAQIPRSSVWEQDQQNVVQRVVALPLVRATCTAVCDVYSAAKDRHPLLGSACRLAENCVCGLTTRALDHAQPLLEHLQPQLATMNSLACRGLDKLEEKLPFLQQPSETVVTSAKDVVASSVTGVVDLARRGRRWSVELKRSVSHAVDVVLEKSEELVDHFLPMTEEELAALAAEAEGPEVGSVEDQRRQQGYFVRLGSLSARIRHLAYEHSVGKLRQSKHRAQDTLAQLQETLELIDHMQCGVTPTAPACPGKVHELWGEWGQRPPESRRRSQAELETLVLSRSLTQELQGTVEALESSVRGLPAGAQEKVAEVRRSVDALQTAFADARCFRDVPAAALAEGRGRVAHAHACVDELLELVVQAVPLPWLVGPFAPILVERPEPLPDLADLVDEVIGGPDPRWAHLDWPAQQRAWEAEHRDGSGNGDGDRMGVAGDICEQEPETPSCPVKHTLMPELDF
# Sequence (Q8WTS1 whole entry, looked up): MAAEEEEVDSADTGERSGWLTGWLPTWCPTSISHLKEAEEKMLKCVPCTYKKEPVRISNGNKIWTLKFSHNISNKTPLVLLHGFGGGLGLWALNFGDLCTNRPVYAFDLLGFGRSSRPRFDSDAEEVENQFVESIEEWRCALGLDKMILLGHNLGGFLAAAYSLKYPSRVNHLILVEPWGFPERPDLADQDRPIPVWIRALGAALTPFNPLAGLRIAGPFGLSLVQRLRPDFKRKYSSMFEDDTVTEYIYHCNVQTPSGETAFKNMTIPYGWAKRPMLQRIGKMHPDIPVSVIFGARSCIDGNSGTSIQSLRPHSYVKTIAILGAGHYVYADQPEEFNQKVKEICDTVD
# Assay: ABHD5-PLIN5 interaction inhibitors, pilot screen, cell lysate, split luciferase complementation, luminescence, NIH validation set (AID 493035);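 further: 0% = DMSO only wells while the 100% control is not stated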
# Details: split G. princeps luciferase complementation, lysates, 4 h; at 7.9 µM, stronger effect = higher value
row,Structure (SMILES),inhibition
1,COC(=O)C1=C(C)NC(C)=C([N+](=O)[O-])C1c1ccccc1C(F)(F)F (stereo unspecified),-2.75%
2,CC(C)C[C@H](NC(=O)NC(C)C)C(=O)O,-0.17%
3,O=C1C2C3C=CC(C4CC34)C2C(=O)N1/N=C/c1ccc(-c2ccc([N+](=O)[O-])cc2)o1 (stereo unspecified),-2%
4,COCCOC(=O)C1=C(N)OC2=C(C(=O)CCC2)C1c1cccnc1 (stereo unspecified),0.01%
5,O=C(NC(=S)Nc1ccc(N2CCN(C(=O)c3ccccc3)CC2)cc1)c1cccs1,11.4%
6,CCOC(=O)C(Cc1cc(C(C)=O)ccc1OC(C)C)C(=O)OCC,-3.49%
7,COC(=O)C1=C(C)N(Cc2ccco2)C(=O)/C1=C\c1ccc([N+](=O)[O-])cc1,84.5% (active)
8,O=C(/C=C/c1ccc2c(c1)OCO2)c1ccccn1,55.7% (active)
9,CN(C)CCCN1c2ccccc2Sc2ccccc21,-13%
10,Cc1nnc(SCC(=O)N2CCCC(C(=O)c3ccc(Cl)cc3)C2)o1 (stereo unspecified),0.98%
11,O=C(CCCN1C(=O)/C(=C\c2cccs2)SC1=S)Nc1ccccn1,-1.47%
12,Cc1cc(C)c(NC(=O)NC(=O)C(Cl)(Cl)Cl)c(C)c1,-18.5%
13,O=C(c1ccco1)N(CCC(c1ccccc1)c1ccco1)Cc1ccco1 (stereo unspecified),58.6% (active)
14,COc1ccc(C2CC(c3c(O)cc(C)oc3=O)=NCCS2)c(OC)c1 (stereo unspecified),22.5%
15,COc1ccc(NC(=O)CC2C(=O)N(C)C(=S)N2Cc2ccncc2)cc1 (stereo unspecified),-3.37%
16,O=C(c1ccccc1F)c1cc2c(cc1[N+](=O)[O-])OCCO2,2.64%
17,COc1ccc(C(=O)Nc2ccccc2C(=O)NC(Cc2c[nH]c3ccccc23)C(=O)O)cc1 (stereo unspecified),1.79%
18,CSCCC(NC(=O)OC(C)(C)C)C(=O)Oc1ccc2c(=O)c(-c3ccc4c(c3)OCCO4)coc2c1 (stereo unspecified),69.1% (active)
19,O=C(O)CCCCCN1C(=O)C(=O)/C(=C(/O)c2ccccc2)C1c1ccccc1 (stereo unspecified),-14.1%
20,CC1=CC(C)(C)N2C(=O)C3(NCCc4c3[nH]c3ccccc43)c3cc(C)cc1c32 (stereo unspecified),-1.07%
21,Nc1cc(-c2ccncc2)c[nH]c1=O,75.3% (active)
22,O=C(CCCN1C(=O)/C(=C\c2cccc(Br)c2)SC1=S)Nc1cccnc1,28.1%
23,O=C1CCCN1C(=O)CCC(=O)N1CCCC1=O,4.49%
24,CC(C)(C)C(=O)N1CCCC1C(=O)O (stereo unspecified),-7.48%
25,CNc1nc(N(C)C)nc(N(C)C)n1,-0.61%
26,COc1ccc2c(c1)C=CC1(O2)N(CCO)c2ccccc2C1(C)C (stereo unspecified),50.9% (active)

row,Structure (SMILES),inhibition
1,CCOC(=O)C1=C(C)N[C@@]2(O)c3ccccc3C(=O)[C@@]12O,10.3%
2,CC1(c2ccccc2)CC(C)(C)N2C(=O)C(=O)c3cccc1c32 (stereo unspecified),59.8% (active)
3,CC12COC3(C(=O)Nc4ccc(F)cc4)CC1CCC32C (stereo unspecified),-5.49%
4,CC12CCCCN1CCCc1c2[nH]c2ccccc12 (stereo unspecified),6.67%
5,CC(=O)CCc1oc2ccccc2c1-c1ccccc1,-0.95%
6,COc1ccc(C)cc1S(=O)(=O)Nc1ccc(F)cc1,0.68%
7,COc1ccc(/C=C/C(=O)Nc2ccccc2C(=O)O)cc1OC,-12.4%
8,O=C(O)C1CCN(C(=O)COc2ccc3c4c(c(=O)oc3c2)CCC4)CC1,-5.81%
9,CCOC(=O)C(=O)N1CCN(c2ccccc2OC)CC1,-5.55%
10,CCCCNC(=O)NS(=O)(=O)c1ccc(C)cc1,-4.64%
11,COc1ccc(Cc2noc(CN(C)CCN3CCc4ccccc4C3)n2)cc1OC,-5.39%
12,COc1ccc2oc(=O)c(C(=O)N3CCN(c4ccccc4)CC3)cc2c1,9.11%
13,CCc1cc(=O)oc2cc3occ(-c4ccc(OC)c(F)c4)c3cc12,14.2%
14,CC(C)CN1CCN(Cc2ccc(C#CC(C)(C)O)cc2)CC1CCO (stereo unspecified),1.45%
15,O=c1nc2sc3ccccc3n2c(=O)n1-c1ccc(Cl)cc1,5.72%
16,CCc1oc2ccccc2c1C(=O)c1cc(Br)c(O)c(Br)c1,50.7% (active)
17,N/C(=N\OC(=O)CCCOc1ccc(Cl)cc1Cl)c1ccccn1,-4.4%
18,CCN1/C(=C/C=C/C=C/c2sc3ccccc3[n+]2CC)Sc2ccccc21,70.5% (active)
19,CC12CCC(C(=O)N3CCCCC3)([C@H](Br)C1=O)C2(C)C (stereo partly specified),-4.77%
20,COc1ccc(O)c(C2=Nc3ccccc3N=C(c3ccccc3)C2)c1,-11.4%
21,CCn1c2ccccc2c2cc(CC(N)=O)ccc21,-7.62%
22,COc1ccc(OC(C)C(=O)Nc2ccccc2F)cc1 (stereo unspecified),2.02%
23,CCc1c(C)c2ccc(OCC(=O)OC(C)C)c(C)c2oc1=O,-3.95%
24,N#C/C(=C\c1ccc(O)c(O)c1)C(=O)NCCCc1ccccc1,28.2%
25,COc1cc(C2Nc3ccccc3NC3=C2C(=O)CC(c2ccc(OC)c(OC)c2)C3)ccc1O (stereo unspecified),1.84%
26,COc1cccc2cc(-c3ccccc3)c(=O)oc12,-4.71%

row,Structure (SMILES),inhibition
1,CC(=O)OCC1OC(n2ccc(=O)[nH]c2=O)C(O)C1O (stereo unspecified),-2.69%
2,CC(CN1c2ccccc2Sc2ccccc21)N(C)C (stereo unspecified),-12.2%
3,COc1cc2c3c(c1)C(C)CC(C)(C)N3C(=O)C2=O (stereo unspecified),3.84%
4,O=C(Nc1ccc(Oc2c(F)c(F)c(F)c(F)c2F)cc1)OC1CCN2Cc3ccccc3N=C12 (stereo unspecified),69.3% (active)
5,Cc1ccc(S(=O)(=O)n2ccnc2)cc1C,-3.74%
6,Cc1ccc(S(=O)(=O)Nc2ccc(S(=O)(=O)Nc3cc(C)nc(C)n3)cc2)cc1,4.03%
7,O=C(CCCCCCCC(=O)c1ccccc1)c1ccccc1,-4.5%
8,COc1ccccc1C(=O)Nc1cc2cc(Br)ccc2oc1=O,-7.35%
9,N#C/C(=C/c1ccccc1)C(=O)NCc1ccccc1,62.6% (active)
10,CC1(C)C2CCC1(C(=O)O)c1nc3ccccc3nc12 (stereo unspecified),-0.64%
11,O=c1c(-c2ccc3c(c2)OCCO3)coc2cc(OC3OC(CO)C(O)C(O)C3O)ccc12 (stereo unspecified),-6.25%
12,CCc1ccc(/C=C2\Oc3cc(OC(=O)N4CCOCC4)ccc3C2=O)cc1,17.7%
13,O=C(NO)c1ccccc1O,-11.8%
14,COc1ccc(CN(CCC(c2ccccc2)c2ccc(OC(C)C)cc2)C(=O)CCl)cc1OC (stereo unspecified),67% (active)
15,COc1ccc(NC(=O)C2CSC3c4ccccc4C(=O)N23)cc1 (stereo unspecified),4.85%
16,COc1ccc(-c2nc(NC(C)=O)sc2-c2ccc(OC)cc2)cc1,2.96%
17,O=C(NCCO)c1ccc2[nH]c3ccccc3c2c1,-4.84%
18,C[C@]12CC[C@@H]3c4ccc(O)cc4C(=O)C[C@H]3[C@@H]1CC[C@@H]2O,9.16%
19,COc1c(C=O)c(CCN(C)C(=O)c2ccc(F)cc2)cc2c1OCO2,3.02%
20,O=C1CCCCCN1Cc1ccccc1,9.82%
21,CCN(CC)C(=O)c1sc(NC(=O)c2c(OC)cccc2OC)c(C#N)c1C,-4.18%
22,CC1(C)c2ccccc2N2CC(=O)N(CC(N)=O)C21C (stereo unspecified),4.9%
23,COC(=O)c1ccc(=O)n(Cc2ccco2)c1,18.6%
24,S=C(NCc1ccccc1)NCc1cccc(CNC(=S)NCc2ccccc2)c1,10.2%
25,O=C(/C=C/c1ccccc1)/C=C/c1ccccc1,92.3% (active)
26,O=C(/C=C/c1ccco1)N1CCN(c2ccccc2)CC1,2.96%

row,Structure (SMILES),inhibition
1,O=C(O)C1[C@H]2C(=O)N(C3CCCC3)C[C@]23C=C[C@H]1O3 (stereo partly specified),-13.3%
2,COc1ccc(CNCCC(c2ccc(F)cc2)c2ccc(OC(C)C)cc2)cc1OC (stereo unspecified),-5.38%
3,O=C(c1ccc(Cl)cc1)C1CCCN(C(=O)/C=C/c2ccccn2)C1 (stereo unspecified),8.56%
4,Cc1ccc(C(=O)O)cc1NC(=O)c1cccs1,-5.26%
5,CCNC(=O)C12CCC(C)(C(=O)O1)C2(C)C (stereo unspecified),-5.33%
6,CCn1cc(CN2N=C(C)CC2c2ccccc2)c(C)n1 (stereo unspecified),2.34%
7,COc1ccc(C(=O)Nc2ccccc2C(=O)NCCCn2ccnc2)cc1,-6.29%
8,NC(=O)c1c(-c2ccccc2)oc2ccc(O)cc12,-5.91%
9,Cc1ccc(C2=NOC(=O)/C2=C\C=C\c2ccccc2)cc1,94.4% (active)
10,O=C(/C=C/c1ccc2c(c1)OCCCO2)c1ccc2ccccc2c1O,26.6%
11,COc1ccccc1C(=O)Oc1ccc2c(c1)O/C(=C\c1ccncc1)C2=O,35.9%
12,O=C(/C=C/Sc1ccccc1)c1ccccc1,85.6% (active)
13,O=C(Nc1cccc(C(=O)O)c1)/C(=C\c1ccccc1)NC(=O)c1ccccc1,-2.05%
14,CC(CCc1ccccc1)NC(=O)/C=C/c1ccccc1 (stereo unspecified),0.97%
15,COc1cccc(OCC(O)CO)c1 (stereo unspecified),-6.51%
16,O=C(O)CCCCCCNC(=O)c1cncc(O)c1,-6.1%
17,CC(C)C[C@H](NC(=O)[C@@H]1Cc2ccccc2CN1C(=O)OC(C)(C)C)C(=O)NCC1CCC(C(=O)O)CC1 (stereo partly specified),-1.68%
18,CC(=O)Nc1ccc2[nH]c(C)c(CC=C(Cl)Cl)c(=O)c2c1,-10.7%
19,COc1ccc(CN2CCCCC2C(=O)Nc2ccc(OC)c(OCC(C)C)c2)cc1OC (stereo unspecified),-8.58%
20,CC/C(=C1/C(=O)CC(C)(C)C(C(=O)OC)C1=O)N1CCCC1 (stereo unspecified),6.45%
21,CSCCC(NC(C)=O)C(=O)Oc1ccc2c3c(c(=O)oc2c1)CCCC3 (stereo unspecified),1.97%
22,COc1ccc(C(=O)Nc2nc3ccccc3c(=O)[nH]2)cc1,0.27%
23,C=CCn1c(SCC(=O)NC2CCCCC2)nc2ccccc2c1=O,-1.42%
